# The supplement of paper PMC6555819
# System: PPARg:RXRa IVT, anti-PPARg (NR concentration 270 nM, RXRa partner concentration 90 nM)
# Assay: PBM binding z-score (relative to random genomic background probes); higher = stronger binding; sequences stand for … in GC…GCGATTGACAGCGTAGAATGAAGG
# In short: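 For binding z-scores, the reference was random background probes on custom Agilent 4×180K protein-binding microarrays. These arrays were incubated 1 h with ligand-free nuclear receptor dimers in PBS pH 7.4, 2% milk, 0.02% Triton X-100, 1 mM DTT, 0.2 mg/mL BSA and 0.4 mg/ml salmon testes DNA. Fluorescence was scanned after antibody detection of each partner (one per run) and regression-normalized.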
row,Sequence,PBM binding z-score
1,TCTCGGAGGACACGATGGTCAGAGCTTTCCAGAG,-0.167
2,GCTTACGGATCAAAGGTTATAGCATGAATAGAAT,1.82
3,CTACCAAGGTGAACAAGGTCGTCGATTACTATTC,2.94
4,AATACAGGGTCATCGTAGGCCAGTGTACGCACAG,4.1
5,CCTGCTAGGTCATGGTCAGATAATCTACAGTATG,3.84
6,CGAACTAGGTCAAAGGTCAAAGTCGAGCCAACCA,9.23
7,AATACAGGGTCATTGTAGGCCAGAGTACGCACAG,4.77
8,AGAATGAGGTTATACGTAGATCAGGGATGAAAGT,2.18
9,ATCGAAAGGTCGAGGTGAGTTTAGAGAAAGGGAA,2.26
10,TGAATGAGGTGATAAGATCAGGGAACGTTGCAAA,2.01
11,ATCGAAAGGTCGAAGGTTAGTATACCCACCCGAA,2.11
12,TCATATAGGTAAAGGGTGAAAGTCGGTGTGGTAA,4.59
13,CCTTACGGGTCAAGGTTATAGCGCGGGTGGTACG,3.57
14,CATCCAAGGTCAGAGAGGTCAGTGAATGCCGAGT,3.85
15,CCTTACGGGGCACTGACAGGTTATAGCATTTGGA,0.641
16,TGAATGAGGTTAAAAATCAGGGAACGTGGCGTCG,1.8
17,TTACCAAGGTGAAAGGTTGTTGATGCACGCCTTG,4.17
18,CCTAGCAGGCCCGGGTCACTCAAGCATTTCGCTT,-0.289
19,AGTCAAAGTTCACCAGGTAACGTAAGATTCAGCT,4
20,TCTTGTAGATCAAGCCGGTTAAGAAAGCCTGAGT,0.218
21,TCGAGTAGGTTAGGGGCCTTCAGAATGGCGTCGA,1.07
22,GCTGGGAGGACAAGGTCAGAGCTTTGTCCGTAGA,0.836
